# Assay outcomes from PubChem.
# IL-1B inflam inh – inhibitors of inflammasome signaling (IL-1 beta secretion). 4.7% of 360,000 active. AID 743279. THP-1 LPS/ATP IL-1B secretion, AlphaLISA, 16 h; stronger effect = lower value. activity change, % at 57.5 µM; in the data active means activity change below about -50%; inconclusive means mostly about -30% to -49%
#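 Secreted IL-1B measured by AlphaLISA bead assay after 16 h compound exposure of THP-1 cells; compounds (final up to 57.5 uM) added 1 h before LPS (250 ng/mL) and ATP (1.25 mM) stimulation; lower signal means less secretion.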
# HT1080NT lethal – kills 2HG-producing HT-1080-NT fibrosarcoma cells. HT-1080-NT fibrosarcoma viability, CellTiter-Glo ATP luminescence, 48 h. Potency, µM (doses to about 46.1 µM), for the others: at the top dose activity, negative = less viability, most hits filed as cytotoxic. 1.6% of 360,000 active. AID 686970;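 further: NT is the 2HG producing partner of a matched IDH1 knockdown line; potency means the concentration at half of the fitted maximal effect; 0% = DMSO-treated cells and -100% = media-only wells without cells; nearly all actives have a fitted effect of over 55% in size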
#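 Viability by CellTiter-Glo luminescence after 48 h compound exposure at 37C of HT-1080-NT cells (750/well, RPMI, 5% FBS). % activity scaled between DMSO wells and medium-only wells, then curve-fitted and categorized by curve class.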
# HT1080 IDH1KD tx – HT-1080 IDH1 knockdown cell toxicity (counter line) | 2% of 360,000 active | Potency, µM (top dose mostly 46.1 µM), for the others: at the highest dose activity, negative = toxicity, hits mostly cytotoxic | AID 686971 | HT-1080 IDH1 knockdown viability, ATP luminescence, 48 h;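 further: potency means the concentration at half of the fitted maximal effect; 0% = DMSO wells and -100% = cell-free medium wells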
#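 CellTiter-Glo luminescence after 48 h compound exposure at 37 degrees C of IDH1-knockdown HT-1080 cells in 5% FBS RPMI. %Activity scaled between DMSO wells and cell-free media wells, with curves fitted and assigned curve classes.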
# TDP1 cell CPT – DT40-hTDP1 cell growth loss with CPT; chicken DT40 Tdp1-/-;hTDP1 cells + 20 nM CPT, ATP luminescence, 48 h; Potency, µM (top dose mostly 46.2 µM), inactives show at the highest dose activity change, negative = growth inhibition, most hits filed as inhibitors; 12% of 420,000 active; AID 686979; further: potency means the concentration at half of the fitted maximal effect; nearly all actives have a fitted effect of over 55% in size
#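 Cell growth measured by CellTiter-Glo luminescence after a minimum 48 h, 37 C compound exposure with 20 nM CPT in Tdp1-knockout DT40 cells stably expressing hTDP1, seeded 400/well; qHTS titration format.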
# TDP1 cell noCPT – qHTS for Inhibitors of human tyrosyl-DNA phosphodiesterase 1 (TDP1): qHTS in cells in absence of CPT | 15% of 420,000 active | Potency, µM (doses to about 46.2 µM), inactives show top-dose activity change, negative = growth inhibition, hits mostly inhibitors | DT40 Tdp1-/- hTDP1 cells, no CPT, ATP luminescence, 48 h; further: potency means the concentration at half of the fitted maximal effect; nearly all actives have a fitted effect of over 55% in size
#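 No-CPT arm: Tdp1-/-;hTDP1 DT40 cells (400/well) plus compounds, incubated ≥48 hr at 37 °C. Readout CellTiter-Glo luminescence.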
# 12-LOX inh – blocks human arachidonate 12S-lipoxygenase | Potency, µM (highest dose often 108 µM), for inactives: at the top dose activity change, negative = inhibition, actives largely listed as inhibitors | AID 1671190 | P18054 | 1.1% of 580,000 active | purified 12hLO, xylenol orange hydroperoxide absorbance; further: potency means the concentration at half of the fitted maximal effect
# Target sequence (P18054 whole entry, looked up): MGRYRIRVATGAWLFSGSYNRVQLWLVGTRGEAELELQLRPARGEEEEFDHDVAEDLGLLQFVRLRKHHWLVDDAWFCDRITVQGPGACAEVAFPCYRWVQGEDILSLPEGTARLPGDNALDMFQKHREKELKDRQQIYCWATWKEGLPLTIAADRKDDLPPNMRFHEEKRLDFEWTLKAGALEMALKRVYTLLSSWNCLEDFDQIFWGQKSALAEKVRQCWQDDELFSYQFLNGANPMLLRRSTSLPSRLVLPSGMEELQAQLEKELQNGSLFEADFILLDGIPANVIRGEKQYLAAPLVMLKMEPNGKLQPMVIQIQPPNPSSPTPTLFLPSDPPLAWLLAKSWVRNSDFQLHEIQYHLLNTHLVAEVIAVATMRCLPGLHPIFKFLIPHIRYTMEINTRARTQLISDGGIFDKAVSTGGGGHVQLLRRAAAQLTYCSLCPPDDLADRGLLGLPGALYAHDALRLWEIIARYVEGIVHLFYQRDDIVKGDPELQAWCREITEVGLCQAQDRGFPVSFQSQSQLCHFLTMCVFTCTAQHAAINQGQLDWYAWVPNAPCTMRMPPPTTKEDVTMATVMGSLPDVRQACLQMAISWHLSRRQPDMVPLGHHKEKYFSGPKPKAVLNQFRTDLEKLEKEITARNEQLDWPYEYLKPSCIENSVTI
#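 Hydroperoxide product was detected by ferrous iron/xylenol orange as the 573 to 405 nm absorbance ratio. Arachidonic acid at 40 uM (final) was turned over for 30 min at room temperature by 150 nM human 12hLO, pH 7.0 Hepes buffer, after 15 min compound preincubation.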
# Numbers without * were called inactive; ? = inconclusive; nt = no result given; [ ] = dose if it differs, or a comment. This excerpt belongs to a sample that is enriched for hits. Unless noted, the call rests on the fitted dose curve; in most records, active means well fitted curve in the direction sought with a large enough effect; inconclusive means small, poorly fitted or top-dose-only effect, or another doubt; inactive means no such curve, though single readings can be large; an effect the other way counts as inactive or inconclusive. Unless noted, on the % scale 0 is the no-effect control and ±100 the full control effect.
SMILES,IL-1B inflam inh,HT1080NT lethal,HT1080 IDH1KD tx,TDP1 cell CPT,TDP1 cell noCPT,12-LOX inh
CC1=C(C(=O)N2CCN(c3cccc(Cl)c3)CC2)C2(CCCCC2)OC1=O,nt,nt,nt,?,20.6µM*,?
NC1=NC2=C(CCCC2)C2(CCCCC2)S1,-65.1*,?,?,?,?,-9.4%
CCN(CC)S(=O)(=O)c1cccc(C(=O)OCC(=O)C23CC4CC(CC(C4)C2)C3)c1,-6.3,1.9%,1.2%,?,23.1µM*,-24.4%
CCn1c(/C=C/N(C)c2ccccc2)[n+](CC)c2ccc(Cl)cc21,-97.5*,7.08µM*,-23.3%,0.581µM*,1.3µM*,?
CCOc1ccccc1CNC(=O)CSc1n[nH]c(-c2ccccc2Cl)n1,nt,nt,nt,13µM*,23.1µM*,5.5%
CCC(=O)N1c2ccc(S(=O)(=O)CCC(=O)NC3CCCC3)cc2CC1C (stereo not drawn),18.6,4.7%,2.9%,-27.2%,-2.7%,0.0%
CCCC[C@H](CC(=O)c1ccccc1)[C@@H](OC(C)=O)C(=O)Oc1c(C(C)C)cccc1C(C)C,16.5,11.9%,8.9%,13µM*,?,?
Nc1ncncc1-c1ccc([N+](=O)[O-])cc1,-1.6,-0.2%,5.7%,16.4µM*,?,-0.9%
CCOC(=O)c1[nH]c(CN2CCN(c3ccc(OC)cc3)CC2)c(C(=O)OCC)c1C,20.2,-22.0%,?,-23.5%,13µM*,-20.1%
COc1ccc(C(=O)NCC(=O)N2CCC(Cc3ccccc3)CC2)cc1OC,-10.6,1.5%,4.4%,?,?,24.8%
CCOC(=O)c1c(C)[nH]c(C(=O)N/N=C/c2cccc(OC)c2)c1C,32.6,?,?,?,14.6µM*,11.6%
Cc1c(CN2CCCC(C(=O)Nc3cccc(-n4cccn4)c3)C2)cnn1C (stereo not drawn),0.9,-1.6%,3.2%,-10.6%,-6.5%,0.6%
O=C1CN(C(=O)Nc2ccccc2Cl)C(c2ccccc2)c2c(sc3c2CCCC3)N1 (stereo not drawn),nt,nt,nt,23.1µM*,?,-10.6%
Cc1ccccc1C(=O)N1CCc2c(nc3cc[nH]n3c2=O)C1,nt,nt,nt,nt,nt,11.0%
CO/N=C1\CCCc2c(C(=O)NN)sc(SC)c21,36.0,16.4µM*,16.4µM*,?,?,71.9%
CCCCn1nnnc1C(C1CC1)N1CCN(C/C=C/c2ccccc2)CC1 (stereo not drawn),-19.7,-9.9%,-19.3%,?,16.4µM*,?
CCCCc1nnc(NC(=O)c2cc(=O)[nH]c3ccccc23)s1,nt,nt,nt,nt,nt,-2.5%
O=[N+]([O-])c1ccc2[nH]c(=S)sc2c1,-22.5,?,-19.2%,23.1µM*,20.6µM*,?
COc1ccc([C@@H]2[C@@H]3C(=O)N(C(C)(C)C)C(=O)[C@@H]3[C@]3(C)C(=O)N(c4ccc(C(F)(F)F)cc4)C(=O)N23)cc1,-7.2,8.3%,-1.0%,?,16.4µM*,0.7%
Oc1ccc(-c2nc(-c3cc4ccccc4o3)cs2)cc1,nt,nt,nt,nt,nt,11.2µM*
COc1cc(C(=O)Nc2ccccc2NC(=O)c2cc(OC)c(OC)c(OC)c2)cc(OC)c1OC,20.3,11.7%,-1.6%,2.6%,-9.3%,-1.2%
COc1cc2cc(CN(Cc3nnnn3Cc3ccco3)C3CCCCC3)c(=O)[nH]c2cc1OC,16.9,-4.2%,-15.0%,-21.8%,-23.0%,?
Cc1ccc(S(=O)(=O)N2c3ccccc3CC2C)cc1 (stereo not drawn),-3.4,?,?,?,?,-4.0%
COC(=O)COc1ccc2c(c1)oc(=O)c1ccccc12,nt,nt,nt,nt,nt,-113.2%
Cc1cccc(N2CCN(C(=O)c3cccc(N4C(=O)C5CC=CC(C)C5C4=O)c3)CC2)c1C (stereo not drawn),-12.7,1.2%,-14.5%,?,23.1µM*,-7.3%
SMILES,IL-1B inflam inh,HT1080NT lethal,HT1080 IDH1KD tx,TDP1 cell CPT,TDP1 cell noCPT,12-LOX inh
O=C(CCc1ccccc1)OCCN1CCOCC1,12.7,16.5%,18.1%,1.7%,-2.7%,?
Cc1ccc(C(=O)Nc2cccc(C(F)(F)F)c2)cc1Nc1cncnc1,68.0,-0.8%,-2.5%,?,14.6µM*,-12.7%
Cc1ccccc1CC(=O)NC1CCN(c2cc(-c3ccccc3)[nH]n2)C1 (stereo not drawn),nt,nt,nt,nt,nt,-1.0%
CCN(C(=O)c1ccc2c(c1)N(S(C)(=O)=O)CC2)c1ccccc1C,nt,nt,nt,nt,nt,34.0%
CCOc1ccc(NC(=O)NCCN2CCN(c3ccccc3F)CC2)cc1,?,0.8%,2.6%,?,?,1.1%
O=C(Oc1ccc(-c2ccccc2)cc1)C(c1ccccc1)c1ccccc1,nt,nt,nt,nt,nt,13.1%
O=C(N/N=C/c1cc(Cl)cc([N+](=O)[O-])c1O)c1ccc2c(c1)OCO2,23.3,-1.1%,-4.0%,16.4µM*,9.2µM*,-13.4%
COc1ccc(CN2C(=O)C(CC(=O)NC(c3ccccc3)c3ccccc3)CC(C(=O)N(C(C)C)C(C)C)=C2C)cc1 (stereo not drawn),?,-15.4%,-8.4%,?,?,?
CS(=O)(=O)c1ccc(NC(=O)C(c2ccccc2)c2ccccc2)cc1,nt,nt,nt,nt,nt,-23.1%
Nc1ccc(Br)cc1-c1ccccc1,nt,nt,nt,nt,nt,6.1%
O=C(CSc1ncnc2ccccc12)Nc1ccccc1OC(F)F,nt,nt,nt,nt,nt,12.0%
CCOc1ccc(-c2c(C)nn3c(C)c(C(=O)NCc4cccc(OC)c4)cnc23)cc1OCC,nt,nt,nt,9.2µM*,?,-19.8%
Oc1ccccc1-c1nc2cnccn2c1Nc1ccc2c(c1)OCCO2,13.2,-14.4%,-16.4%,?,-27.5%,4.0%
Cc1cc(N/N=C/c2ccc3c(c2)OCO3)nc2ccccc12,-22.3,-10.6%,-17.1%,?,25.9µM*,?
Cn1c(=O)c2c(nc(-c3ccccc3)n2C)n(Cc2ccccc2)c1=O,3.5,18.4%,20.1%,16.4µM*,20.6µM*,3.2%
CN(C)C(=O)CCC(=O)N1CCCC(C(=O)c2ccc3c4c(cccc24)CC3)C1 (stereo not drawn),-7.9,-17.9%,-1.3%,?,14.6µM*,0.0%
CCc1nc2ccccc2c(C(=O)OCC(=O)Nc2ccc(NC(C)=O)cc2)c1C,-8.4,0.1%,-16.5%,13µM*,20.6µM*,103.8%
COC(=O)[C@]1(Sc2ccccc2)CC(=O)N[C@@H]1c1ccccc1,9.0,0.3%,1.1%,-11.9%,?,-5.2%
O=C(CSc1ncnc2c1nnn2-c1ccc(F)cc1)NCc1ccco1,-3.7,-6.1%,-3.0%,?,14.6µM*,9.2%
COc1cc(NC(=O)c2ccco2)ccc1NC(=O)C(C)C,-4.7,14.0%,17.9%,-11.5%,0.0%,-25.3%
